The campaign covered roughly 400,000 compounds. About 3,700 (0.93%) were called active. About 3% were inconclusive and are not listed. The sample holds actives, similar compounds and a random draw of the others, so the mix is not that of the screen. Calls follow the shape of the dose curve; as a rule, active = well fitted inhibition curve with a large enough effect; inconclusive = small, poorly fitted or top-dose-only effect, or another doubt; inactive = no such curve, though single readings can be large or run the other way.
molecular target: Vitamin D3 receptor (Homo sapiens) (UniProt P11473); experiment: Inhibitors of the vitamin D receptor (VDR): qHTS; details: VDR-SRC2-3 peptide fluorescence polarization, 2 h; max response, negative = inhibition: hits give low values
Method in brief: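 After 23 nl compound addition and a short centrifugation, plates sat for 2 hours at ambient temperature; polarization of fluorescence then indicated loss of VDR binding to peptide SRC2-3.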
% is scaled to controls: 0 for no effect and ±100 for the full control effect; potency is read from the fitted curve at half-maximal effect.

Sequence of Vitamin D3 receptor (Homo sapiens) (P11473 whole entry, looked up): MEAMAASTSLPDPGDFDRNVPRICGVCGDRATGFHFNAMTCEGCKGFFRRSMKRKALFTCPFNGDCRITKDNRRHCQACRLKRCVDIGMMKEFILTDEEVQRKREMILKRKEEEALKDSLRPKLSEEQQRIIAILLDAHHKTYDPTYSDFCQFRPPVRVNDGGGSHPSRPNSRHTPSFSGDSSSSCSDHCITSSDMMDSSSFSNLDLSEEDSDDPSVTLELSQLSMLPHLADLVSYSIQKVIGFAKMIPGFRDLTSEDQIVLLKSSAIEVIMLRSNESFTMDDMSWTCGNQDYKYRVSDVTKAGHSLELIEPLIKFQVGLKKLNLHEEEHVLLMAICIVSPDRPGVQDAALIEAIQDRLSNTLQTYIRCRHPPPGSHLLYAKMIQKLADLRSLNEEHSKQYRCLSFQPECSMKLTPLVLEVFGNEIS

Row | Structure (SMILES) | max response, negative = inhibition | Potency
1 | CCOC(=O)c1c(NC(=O)CSc2nnc(CNc3ccc(C)cc3C)o2)sc(C)c1C | -11.8% (inactive) | –
2 | Cc1ccc(F)cc1NC(=O)CCSc1nc(-c2ccco2)cc(C(F)(F)F)n1 | 7.81% (inactive) | –
3 | Cc1ccc(Sc2cc(C(=O)c3ccccc3C(=O)O)ccc2[N+](=O)[O-])cc1 | -16.9% (inactive) | –
4 | C=CCOc1ccc(/C=C2/C(=O)ON=C2C)cc1OCC | – | 79.4 µM (active)
5 | O=C(O)[C@@H](S)[C@H](S)C(=O)O | – | 17.8 µM (active)
6 | O=C(Nc1ccccc1Cl)N1CCC(CN2CCCCC2)CC1 | 4.52% (inactive) | –
7 | CC(C)Oc1ccc(CC(=O)NNC(=S)Nc2ccc(Br)cc2)cc1 | – | 70.8 µM (active)
8 | O=c1[nH]c(/C=C/c2cccc(Br)c2)nc2ccccc12 | -10.9% (inactive) | –
9 | CCOc1ccc(NC(=O)C2CCN(S(=O)(=O)c3cc(-c4noc(C)n4)ccc3C)CC2)cc1 | 15.5% (inactive) | –
10 | COc1ccccc1CNC(=O)c1ccc(NC(=O)N2CC(C)Sc3ccccc32)cc1 (stereo not drawn) | -3.93% (inactive) | –
11 | CN(C)S(=O)(=O)N1CCC(Oc2cccc(C(=O)NCCCC3CCCC3)c2)CC1 | – | 28.2 µM (active)
12 | COCCOC(=O)c1sc(=S)n(CCOC)c1N | -9.87% (inactive) | –
13 | COc1ccccc1Nc1nc(N)nc(N)c1S(=O)(=O)c1ccccc1 | 15.2% (inactive) | –
14 | CN(C)C(=S)N=c1ssc(=S)n1Cc1ccco1 | – | 44.7 µM (active)
15 | CC1(C)CCc2cc(S(=O)(=O)N3CCN(c4nc(-c5cccs5)nc5ccccc45)CC3)ccc2O1 | -7.78% (inactive) | –
16 | c1ccc(-c2cc3c(NCC4COc5ccccc5O4)ncnc3s2)cc1 (stereo not drawn) | 3.5% (inactive) | –
17 | Cc1ccc(O)c(NC(=O)c2cc(-c3ccc(F)cc3)no2)c1 | 12% (inactive) | –
18 | CCCCn1c(=O)c2oc3ccccc3c2n(CC(=O)Nc2ccccc2OC)c1=O | 4.96% (inactive) | –
19 | CC(=O)c1cccc(NC(=O)c2cc(C)nn2-c2ccccc2)c1 | -12.6% (inactive) | –
20 | Cc1cnc(CNc2nc(-c3cccnc3)nc3ccccc23)cn1 | -20.5% (inactive) | –
21 | O=C(O)c1ccc(Nc2nc(-c3ccccc3)c3cc(Br)ccc3n2)cc1 | -8.21% (inactive) | –
22 | Cc1ccc(-c2noc(-c3nnn(-c4cccc(C(F)(F)F)c4)c3N)n2)cc1 | 7.83% (inactive) | –

Row | Structure (SMILES) | max response, negative = inhibition | Potency
23 | C=C(C)C1CC=C(CO)CC1 (stereo not drawn) | 1.87% (inactive) | –
24 | CN(c1ccccc1)S(=O)(=O)c1cc(C(=O)Nc2nc3ccccc3[nH]2)ccc1Cl | 22.7% (inactive) | –
25 | CCOC(=O)C1CCN(C(=O)Nc2ccc(Cl)cc2)CC1 | 6.67% (inactive) | –
26 | Cc1ccc(CNC(=O)CCc2c(C)nc3nc(CNC(=O)OC(C)(C)C)nn3c2C)cc1 | 6.84% (inactive) | –
27 | Cc1ccc(NC(=O)C(=O)NCC(c2cccnc2)N2CCOCC2)cc1 (stereo not drawn) | 7.68% (inactive) | –
28 | CCOC(=O)C1CCCN(C(=O)CN(c2ccc(OC)cc2)S(=O)(=O)c2c(C)noc2C)C1 (stereo not drawn) | -22.5% (inactive) | –
29 | CCN(CC)c1nn2c(=O)c(C(=O)NCCc3ccccc3)cnc2s1 | 2.65% (inactive) | –
30 | CC1=C(c2ccc(C)c(C)c2)S(=O)(=O)NC1=NCc1ccccc1Cl | 4.51% (inactive) | –
31 | CC(C)(C)c1ccc(S(=O)(=O)N2CCN(C(=O)c3cc(-c4ccc(Br)cc4)n[nH]3)CC2)cc1 | 0.49% (inactive) | –
32 | CCOc1cc(C(=O)Nc2nnc3n2CCS3)cc(OCC)c1OCC | -8% (inactive) | –
33 | COC(=O)c1ccc(NC(=O)CSc2n[nH]c(-c3ccccc3)n2)cc1 | 9.27% (inactive) | –
34 | CC(=O)Nc1ccc(S(=O)(=O)N2N=NC3C2C2CC4C3(CN(C(=O)OC(C)(C)C)S4(=O)=O)O2)cc1 (stereo not drawn) | -28.4% (inactive) | –
35 | CCc1nn(CC(=O)N2CCN(c3ccc(Cl)cc3)CC2)c(=O)c2cc3occc3n12 | 22.3% (inactive) | –
36 | CCOc1ccccc1NC(=O)C1=C(C)Nc2ncnn2C1c1ccc(NC(C)=O)cc1 (stereo not drawn) | 6.42% (inactive) | –
37 | Cc1cc(C(=O)COC(=O)CCCN2C(=O)c3ccccc3C2=O)c(C)n1C | 11.4% (inactive) | –
38 | Cc1cccc(CS(=O)(=O)c2ncc(Cl)c(C(=O)Nc3ccc(F)cc3)n2)c1 | – | 50.1 µM (active)
39 | Cc1cc(C)cc(C(=O)NC2C(=O)N3C(C(=O)O)=C(CSc4nnc(C)s4)CSC23)c1 (stereo not drawn) | – | 79.4 µM (active)
40 | COc1ccccc1CNC(=O)CCCCn1c(=O)c2ccccc2n(CC(=O)Nc2cc(Cl)ccc2C)c1=O | -8.69% (inactive) | –
41 | COc1ccc(-n2c(SC)nc(O)cc2=O)cc1 | -7.87% (inactive) | –
42 | COc1cccc(N2CCN(S(=O)(=O)c3ccc4c(c3)CCCN4C(C)=O)CC2)c1 | 4.58% (inactive) | –
43 | CN1C(=O)CN2CCc3ccccc3C2c2cc(Cl)ccc21 (stereo not drawn) | -10.7% (inactive) | –
44 | COc1ccnc2c1c(=O)n(Cc1cccc(F)c1)c(=O)n2C | 0.374% (inactive) | –

Row | Structure (SMILES) | max response, negative = inhibition | Potency
45 | Cc1ccc(SC(CC(=O)c2ccc(C(C)(C)C)cc2)C(=O)O)cc1 (stereo not drawn) | – | 20 µM (active)
46 | Cc1ccc(C)c(NC(=O)CSC2=Nc3ccccc3N=C(c3ccc(F)cc3)C2)c1 | 4.3% (inactive) | –
47 | CN1[C@H]2CC(OC(=O)[C@@H](CO)c3ccccc3)C[C@H]1[C@H]1O[C@H]12 (stereo partly drawn) | 7.07% (inactive) | –
48 | CCn1cc(C(=O)NCC2COc3ccccc3O2)c2cc(OC)c(OC)cc2c1=O (stereo not drawn) | -12.1% (inactive) | –
49 | O=C(Nc1ccc2nc(SCCOc3ccccc3Cl)sc2c1)c1ccco1 | 5.06% (inactive) | –
50 | CCOc1ccc(NC(=O)c2ncoc2-c2ccco2)cc1 | 3.68% (inactive) | –
51 | CCOc1ccc(N(CC(=O)OC)S(=O)(=O)c2c(C)noc2C)cc1 | – | 89.1 µM (active)
52 | Cc1nc2cnc(N3CCNCC3)nc2n(CCc2ccccc2)c1=O | -10.9% (inactive) | –
53 | O=C(Nc1ccc([N+](=O)[O-])cc1)OCCc1ccccn1 | -15.4% (inactive) | –
54 | O=C(Nc1ccccc1Cl)/C(Cl)=C(\Cl)S(=O)c1ccccc1 (stereo not drawn) | – | 3.98 µM (active)
55 | CCOc1cc(C(=S)N2CCOCC2)ccc1OS(=O)(=O)c1ccc(Br)cc1 | -11.5% (inactive) | –
56 | CCOC(=O)c1c(C)oc2nc(C)nc(N3CCN(c4ccc(OC)cc4)CC3)c12 | 5.63% (inactive) | –
57 | O=C(NC1=CC(=O)c2ccccc2C1=O)c1ccccc1 | – | 11.2 µM (active)
58 | O=C(Nc1ccc2ccccc2c1[N+](=O)[O-])c1ccccc1 | -2.31% (inactive) | –
59 | CN(C)c1cccc(C(=O)Nc2nc3ccc(S(=O)(=O)NC(C)(C)C)cc3s2)c1 | 8.63% (inactive) | –
60 | CCOC(=O)c1cc(NC(=O)c2ccc(F)cc2)c(=O)n2c1oc1ccccc12 | 4.45% (inactive) | –
61 | CCOc1ccc(S(=O)(=O)N2CCN(C(=S)NCC3CCCO3)CC2)cc1 (stereo not drawn) | 28.2% (inactive) | –
62 | CC(=O)Nc1ccc(S(=O)(=O)Nc2ccc(N3CCCCC3)cc2)cc1 | 6.02% (inactive) | –
63 | N#Cc1c(N2CCCCC2)nc(N)c2c(N)nc(SCC(=O)O)cc12 | – | 50.1 µM (active)
64 | O=C(Cc1ccccc1)Nc1sc2c(c1C(=O)Nc1ccc(Br)cc1)CCC2 | 1.17% (inactive) | –
65 | CCOc1ccc2nc(N3CCCC(C(=O)Nc4cc(C)ccc4C)C3)sc2c1 (stereo not drawn) | 5.91% (inactive) | –
66 | COC(=O)c1ccc(-c2nc3cc(NC(C)=O)ccc3o2)cc1 | -22.5% (inactive) | –

Row | Structure (SMILES) | max response, negative = inhibition | Potency
67 | Cc1ccc(S(=O)(=O)c2nc(-c3cccs3)oc2NCc2cccnc2)cc1 | -8.24% (inactive) | –
68 | CC(Sc1nc(-c2ccccc2)cc(C(F)(F)F)n1)C(=O)Nc1ccc2c(c1)OCO2 (stereo not drawn) | -18.9% (inactive) | –
69 | O=C(/C=C/c1cn(CC(O)CN2CCc3ccccc32)c2ccccc12)c1ccc(Br)cc1 (stereo not drawn) | 25.1% (inactive) | –
70 | CCCCCCCCCc1ccc(OCCOCCOCCOCCOCCOCCOCCOCCOCCO)cc1 | 1.96% (inactive) | –
71 | Cc1ccc(C(=O)NC(=S)NCc2cccnc2)cc1 | -6.42% (inactive) | –
72 | Cc1ccnc(-n2sc3ccccc3c2=O)n1 | – | 25.1 µM (active)
73 | OCC(CO)NC1C[C@](O)(CO)[C@@H](O)[C@H](O)[C@H]1O (stereo partly drawn) | 1.5% (inactive) | –
74 | CCn1c(CNC(=O)c2ccc(OC)c(OC)c2)nnc1SCC(=O)Nc1ccccc1 | 2.26% (inactive) | –
75 | CCN(CCCNC(=O)c1ccc2c(c1)NC(=O)CN2C)c1cccc(C)c1 | – | 79.4 µM (active)
76 | CCOc1ccc(S(=O)(=O)NCCC(=O)NCC2CCCO2)cc1 (stereo not drawn) | -3.32% (inactive) | –
77 | Cc1cccc(C(CC(=O)NCC2(c3ccccc3)CCCC2)c2ccccc2)c1O (stereo not drawn) | -3.18% (inactive) | –
78 | CCCCC(=O)Nc1c2c(nn1-c1ccc([N+](=O)[O-])cc1)CS(=O)(=O)C2 | -18.5% (inactive) | –
79 | CCc1cc2c(cc3c(=O)n(CC(=O)NCCc4ccc(OC)c(OC)c4)ncn32)s1 | 14.2% (inactive) | –
80 | COc1ccccc1-c1noc(CSc2nnc(-c3ccccc3)n2-c2ccc(C)c(C)c2)n1 | 5.39% (inactive) | –
81 | CN(C)S(=O)(=O)N1CCN(c2ccc([N+](=O)[O-])cc2)CC1 | -2.16% (inactive) | –
82 | O=S(=O)(O)c1cc2onnc2c2ccccc12 | – | 17.8 µM (active)
83 | COc1ccccc1N1CCN(c2ncnc3sc(C)c(-c4ccccc4)c23)CC1 | 9.44% (inactive) | –
84 | COc1cccc(C(=O)NCCS(=O)(=O)NCC2CCCO2)c1 (stereo not drawn) | -19.7% (inactive) | –
85 | COCCNC(=O)CSc1nc(-c2ccccc2)[nH]c1-c1ccc(C)cc1 | -12.4% (inactive) | –
86 | N#CC1=C(N)Oc2[nH]c(=S)[nH]c(=O)c2C12C(=O)Nc1ccccc12 (stereo not drawn) | – | 44.7 µM (active)
87 | Cc1ccc(Cn2c(C)nc3c(c2=O)c2nc4ccccc4nc2n3Cc2ccco2)cc1 | – | 56.2 µM (active)
88 | CCOC(=O)c1ccc(NC2=CC(c3ccc(OCC)cc3)N(c3ccc(C(=O)OCC)cc3)C2=O)cc1 (stereo not drawn) | – | 28.2 µM (active)

Reference: PubChem BioAssay AID504847 (National Center for Advancing Translational Sciences (NCATS), 2011)
